According to PubChem BioAssay (NCI):
This is part of a sample that, as a whole, favours compounds with a hit. Of some 83,000 tested, about 20% had one in any assay.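 Interpretation: 100, growth as untreated; towards 0, rising growth inhibition; 0, no net growth; 0 to -100, cell death. Compounds scoring below 10 were considered active.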 Activity calls are given as the source filed them.

Assays:
Assay in all cases: NCI-60 one-dose screen, 48 h (100 = growth as untreated, 0 = no growth, -100 = all killed)
Details in all cases: 10 µM unless noted
NCI-H23 lung = tested on: NCI-H23 lung
NCI-H226 lung = tested on: NCI-H226 lung
NCI-H322M lung = tested on: NCI-H322M lung
HOP-62 NSCLC = tested on: HOP-62 NSCLC
NCI-H460 lung = tested on: NCI-H460 lung
HOP-92 NSCLC = tested on: HOP-92 NSCLC
NCI-H522 lung = tested on: NCI-H522 lung
A549/ATCC NSCLC = tested on: A549/ATCC NSCLC
786-0 renal = tested on: 786-0 renal
COLO 205 colon = tested on: COLO 205 colon

Measured: growth

COc1cccc(C(=O)NNc2nc(Cl)nc(Cl)n2)c1
inactive: NCI-H23 lung 99.1% | NCI-H226 lung 105% | NCI-H322M lung 98.5% | HOP-62 NSCLC 104% | NCI-H460 lung 107% | HOP-92 NSCLC 98.3% | NCI-H522 lung 100% | A549/ATCC NSCLC 105% | 786-0 renal 101% | COLO 205 colon 107%

COc1ccc(-c2ccc(-c3ccc(C(=N)N)nc3)s2)cc1Cl
active: HOP-62 NSCLC -30.8% | NCI-H460 lung -80.3% | NCI-H522 lung -47.3% | A549/ATCC NSCLC -32.3% | 786-0 renal -89.7% | COLO 205 colon -56%
inactive: NCI-H23 lung 41.2% | NCI-H226 lung 77.7% | NCI-H322M lung 15.7% | HOP-92 NSCLC 84.4%

Clc1ccccc1-c1cnn2cc(-c3ccccc3)cnc12
inactive: NCI-H23 lung 90.3% | NCI-H226 lung 83.2% | NCI-H322M lung 87% | HOP-62 NSCLC 86% | NCI-H460 lung 75.3% | HOP-92 NSCLC 82.9% | NCI-H522 lung 77.3% | A549/ATCC NSCLC 70.5% | 786-0 renal 76.7% | COLO 205 colon 91.8%

Cc1ccc(-c2nc3nc(-c4ccccc4)nc(N4CCCN(S(C)(=O)=O)CC4)c3o2)cc1
active: NCI-H460 lung 4.39%
inactive: NCI-H23 lung 86.6% | NCI-H226 lung 58.1% | NCI-H322M lung 93.9% | HOP-62 NSCLC 66.5% | HOP-92 NSCLC 84.9% | NCI-H522 lung 78.8% | A549/ATCC NSCLC 38.8% | 786-0 renal 87.7% | COLO 205 colon 86.5%

COC1=C(C)C(=O)N2[C@@H]1[C@H](c1ccccc1)OC21C=CC(=O)C=C1
active: NCI-H23 lung 3.23% | NCI-H226 lung -25.9% | HOP-92 NSCLC -11.7% | NCI-H522 lung -69.3% | 786-0 renal -48.9% | COLO 205 colon -34.6%
inactive: NCI-H322M lung 81.8% | HOP-62 NSCLC 28.7% | NCI-H460 lung 89.4% | A549/ATCC NSCLC 82.3%

COc1ccc(Cn2cc3c(c2-c2ccccc2)CCc2cnoc2-3)cc1
inactive: NCI-H23 lung 27.2% | NCI-H226 lung 43.6% | NCI-H322M lung 70.2% | HOP-62 NSCLC 30.1% | HOP-92 NSCLC 52.2% | NCI-H522 lung 12.1% | A549/ATCC NSCLC 20.5% | 786-0 renal 19.4%
active: NCI-H460 lung 2.53% | COLO 205 colon -30.1%

Cc1nn(-c2ccccc2)c(N)c1N=C1NC(=O)/C(=C/c2ccc(Br)cc2)S1
inactive: NCI-H23 lung 75.8% | NCI-H226 lung 78.4% | NCI-H322M lung 83.5% | HOP-62 NSCLC 59.6% | NCI-H460 lung 93.1% | HOP-92 NSCLC 65.6% | NCI-H522 lung 85.4% | A549/ATCC NSCLC 74.3% | 786-0 renal 94.6% | COLO 205 colon 101%

O=c1ccc(=O)n(-c2nc(-c3ccc([N+](=O)[O-])cc3)cs2)[nH]1
inactive: NCI-H23 lung 90.7% | NCI-H226 lung 96.3% | NCI-H322M lung 104% | HOP-62 NSCLC 107% | NCI-H460 lung 102% | HOP-92 NSCLC 103% | NCI-H522 lung 95.8% | A549/ATCC NSCLC 88.9% | 786-0 renal 81.3% | COLO 205 colon 105%

CC[N+]1(CC)CC[N+]2(CCCC(C)CC2)CC1 (stereo not given)
inactive: NCI-H23 lung 102% | NCI-H226 lung 104% | NCI-H322M lung 106% | HOP-62 NSCLC 106% | NCI-H460 lung 105% | HOP-92 NSCLC 96.4% | NCI-H522 lung 93.3% | A549/ATCC NSCLC 91.6% | 786-0 renal 99.9% | COLO 205 colon 113%

CN1CCN(CCOc2ccc(-c3cnc4c(-c5ccc(F)cc5)cnn4c3)cc2)CC1
active: NCI-H460 lung -1.23% | COLO 205 colon -51.7%
inactive: NCI-H23 lung 67% | NCI-H226 lung 104% | NCI-H322M lung 75% | HOP-62 NSCLC 72.6% | HOP-92 NSCLC 54.9% | NCI-H522 lung 64.1% | A549/ATCC NSCLC 27.3% | 786-0 renal 60.3%

CCOC(=O)CC1CSC(Nc2ccccc2)=N1 (stereo not given)
inactive: NCI-H23 lung 98% | NCI-H226 lung 105% | NCI-H322M lung 96.5% | HOP-62 NSCLC 100% | NCI-H460 lung 109% | HOP-92 NSCLC 120% | NCI-H522 lung 94.9% | A549/ATCC NSCLC 95.3% | 786-0 renal 98.7% | COLO 205 colon 125%

CCOC(=O)C(=Cc1ccc(-c2ccccc2)cc1)C(=O)OCC
inactive: NCI-H23 lung 38.6% | NCI-H226 lung 46.5% | NCI-H322M lung 78.4% | HOP-62 NSCLC 73.7% | NCI-H460 lung 78% | HOP-92 NSCLC 63.2% | NCI-H522 lung 26% | A549/ATCC NSCLC 49.6% | 786-0 renal 43.1% | COLO 205 colon 55.6%

Cc1ccc(C2CC(c3nc(-c4ccc(Cl)cc4)oc3C)=NN2C(=O)c2ccncc2)cc1 (stereo not given)
inactive: NCI-H23 lung 85.8% | NCI-H226 lung 88.3% | NCI-H322M lung 93.3% | HOP-62 NSCLC 99.3% | NCI-H460 lung 92.7% | HOP-92 NSCLC 80% | NCI-H522 lung 80.8% | A549/ATCC NSCLC 84.4% | 786-0 renal 79.5% | COLO 205 colon 107%
